# Unmarked numbers belong to inactive results.
# Tested on: Pseudomonas aeruginosa PA14 wild type
# Experiment: respiration area under curve with compound as sole nitrogen source, 24 h (OmniLog AUC (arbitrary units)); higher = more respiration / better utilisation as nitrogen source, active = 2000 or more
# Protocol: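 Biolog Phenotype MicroArray plates PM6-PM8: each di/tripeptide is the sole nitrogen source (IF-0 medium with succinate/ferric citrate and dye mix A). Tetrazolium reduction was read in the OmniLog every 15 min for 24 h at 37°C and summarised as area under the respiration curve (arbitrary units). The paper counts values below 2000 as no respiration and above 8000 as solid respiration. Replicate datasets are averaged.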
row,SMILES,respiration area under curve
1,C[C@H](N)C(=O)N[C@@H](Cc1ccc(O)cc1)C(=O)O (plate: PM6),6830 (active)
2,NC(=O)C[C@H](NC(=O)[C@@H](N)CO)C(=O)O (plate: PM8),12500 (active)
3,C[C@@H](O)[C@H](N)C(=O)N[C@@H](CCCN=C(N)N)C(=O)O (plate: PM7),15400 (active)
4,CC(C)CC(N)C(=O)NC(Cc1c[nH]c2ccccc12)C(=O)O (stereo not given) (plate: PM7),8750 (active)
5,O=C(O)[C@@H]1CCCN1C(=O)[C@@H]1CCCN1 (plate: PM7),10500 (active)
6,N[C@@H](CC(=O)O)C(=O)N[C@@H](Cc1c[nH]c2ccccc12)C(=O)O (plate: PM6),2310 (active)
7,N[C@@H](Cc1ccccc1)C(=O)NCC(=O)NCC(=O)O (plate: PM8),8700 (active)
8,C[C@H](N)C(=O)N[C@@H](CCC(N)=O)C(=O)O (plate: PM8),11600 (active)
9,CC(C)[C@H](NC(=O)[C@H](C)N)C(=O)O (plate: PM8),9240 (active)
10,N[C@@H](Cc1ccc(O)cc1)C(=O)N[C@@H](Cc1ccccc1)C(=O)O (plate: PM7),6680 (active)
11,N[C@@H](Cc1c[nH]c2ccccc12)C(=O)N[C@@H](CC(=O)O)C(=O)O (plate: PM7),446
12,CSCC[C@H](NC(=O)[C@@H](N)[C@@H](C)O)C(=O)O (plate: PM7),4960 (active)
13,CSCC[C@H](N)C(=O)N[C@H](C(=O)O)C(C)C (plate: PM7),4480 (active)
14,C[C@H](NC(=O)[C@@H](N)CO)C(=O)O (plate: PM7),10900 (active)
15,O=C(O)CNC(=O)[C@@H]1CCCN1 (plate: PM7),10100 (active)
16,CSCC[C@H](N)C(=O)N[C@@H](CCC(=O)O)C(=O)O (plate: PM7),1960
17,NCC(=O)NCC(=O)N[C@@H](Cc1ccccc1)C(=O)O (plate: PM8),9740 (active)
18,C[C@H](N)C(=O)N[C@@H](CO)C(=O)O (plate: PM6),9550 (active)
19,CSCC[C@H](N)C(=O)N[C@@H](Cc1c[nH]c2ccccc12)C(=O)O (plate: PM7),3640 (active)
20,C[C@H](NC(=O)[C@@H](N)[C@@H](C)O)C(=O)O (plate: PM7),10500 (active)

row,SMILES,respiration area under curve
1,N[C@@H](CO)C(=O)N[C@@H](CC(=O)O)C(=O)O (plate: PM8),4090 (active)
2,C[C@H](NC(=O)[C@@H](N)CCC(=O)O)C(=O)O (plate: PM8),9190 (active)
3,CC(NC(=O)C(N)CC(=O)O)C(=O)O (stereo not given) (plate: PM8),8830 (active)
4,CC(C)C[C@H](NC(=O)[C@@H](N)C(C)C)C(=O)O (plate: PM7),9770 (active)
5,C[C@H](N)C(=O)N[C@@H](CCCN=C(N)N)C(=O)O (plate: PM6),10100 (active)
6,NC(N)=NCCC[C@H](N)C(=O)N[C@@H](Cc1c[nH]c2ccccc12)C(=O)O (plate: PM6),8730 (active)
7,CC(C)C[C@@H](N)C(=O)NCC(=O)O (plate: PM8),0.4
8,CC(C)C[C@H](NC(=O)[C@@H](N)Cc1ccc(O)cc1)C(=O)O (plate: PM7),7880 (active)
9,NC(N)=NCCC[C@H](N)C(=O)N[C@@H](Cc1ccc(O)cc1)C(=O)O (plate: PM6),9840 (active)
10,N[C@@H](CCC(=O)O)C(=O)N[C@@H](Cc1ccc(O)cc1)C(=O)O (plate: PM6),1140
11,CC(C)C[C@H](N)C(=O)NCC(=O)NCC(=O)O (plate: PM8),10400 (active)
12,CSCCC(NC(=O)C(N)C(C)C)C(=O)O (stereo not given) (plate: PM8),4440 (active)
13,C[C@@H](O)[C@H](N)C(=O)N[C@@H](CCC(N)=O)C(=O)O (plate: PM8),12100 (active)
14,N[C@@H](CCC(=O)O)C(=O)N[C@@H](Cc1c[nH]c2ccccc12)C(=O)O (plate: PM6),2740 (active)
15,NC(=O)CC[C@H](N)C(=O)N[C@@H](CCC(=O)O)C(=O)O (plate: PM8),9650 (active)
16,NC(=O)CC[C@H](NC(=O)[C@@H](N)CCC(N)=O)C(=O)O (plate: PM6),8430 (active)
17,CC[C@H](C)[C@H](N)C(=O)N[C@@H](CCC(N)=O)C(=O)O (plate: PM6),7450 (active)
18,CC[C@H](C)[C@H](N)C(=O)N[C@@H](Cc1ccc(O)cc1)C(=O)O (plate: PM6),2310 (active)
19,CSCC[C@H](N)C(=O)N1CCC[C@H]1C(=O)O (plate: PM7),8120 (active)
20,CC(C)C[C@H](N)C(=O)N[C@@H](Cc1ccccc1)C(=O)O (plate: PM6),6750 (active)

# Reference: the supplement of paper PMC4206461
